Laboratory results reported in the supplement of paper PMC13380429.

Legend:
[1] = test system: Vero E6 infected with SARS-CoV-2; assay: morphology score (similarity to uninfected cells); higher = more like uninfected cells; conditions: 24 h
[2] = test system: Vero E6 infected with SARS-CoV-2; assay: SARS-CoV-2 infection rate relative to infected DMSO; higher = more infection, active = 60 or less; conditions: 24 h

Structure (SMILES)	morphology score [1]	SARS-CoV-2 infection rate [2]
CN1CCN(C(=O)O[C@H]2c3nccnc3C(=O)N2c2ccc(Cl)cn2)CC1 (10 µM)	-0.0495	108% (inactive)
O=c1[nH]c2ccccc2n1C1CCN(CCOc2ccccc2)CC1 [oxiperomide] (0.833333 µM)	-0.0147	104% (inactive)
O=C(O)c1cc(=O)c2c(OCC(O)COc3cccc4oc(C(=O)O)cc(=O)c34)cccc2o1 [cromoglicic-acid] (10 µM)	0.204	87% (inactive)
CC(Cc1ccccc1)(NC(=O)CN)c1ccccc1 (stereo not given) [remacemide] (10 µM)	-0.124	113% (inactive)
O=C([O-])c1ccccn1.O=C([O-])c1ccccn1.O=C([O-])c1ccccn1.[Cr+3] [chromium-picolinate] (10 µM)	-0.0147	112% (inactive)
C=C1/C(=C\C=C2/CCC[C@]3(C)[C@@H]([C@H](C)OCCC(C)(C)O)CC[C@@H]23)C[C@@H](O)C[C@@H]1O [maxacalcitol] (10 µM)	-0.0664	122% (inactive)
CCCN(CCC)CCc1cccc2c1CC(=O)N2 [ropinirole] (10 µM)	-0.139	112% (inactive)
O=C(CNC(=O)c1ccc(Cl)cc1)NO [benurestat] (10 µM)	0.153	114% (inactive)
CC(C)c1cc(CNc2nc(Nc3cc(C4CC4)[nH]n3)cc(N3CCN(C)CC3)n2)on1 (10 µM)	-0.0949	112% (inactive)
CC(C)N(CC[C@H](c1ccccc1)c1cc(CO)ccc1O)C(C)C [5-hydroxymethyl-tolterodine] (10 µM)	0.191	94.5% (inactive)
